Screening data as filed in PubChem.
SARS PLP yeast: SARS-CoV PLP inhibition in yeast; S. cerevisiae expressing SARS-CoV PLpro, growth rescue; Potency, µM (series often up to 32.9 µM), without a hit: top-dose activity, positive = growth rescue, hits mostly activators; 330,000 tested, 0.19% active; calls by dose curve; also: potency is read from the fitted curve at half-maximal effect; 0% is about no effect; nearly all actives have a fitted effect of over 55% in size
Shiga inhibitor: inhibitors of Shiga toxin in Vero cells. 290,000 tested, 9.2% active. Vero cells, Shiga toxin protein synthesis inhibition reporter. inhibition, % at 38.7 µM; in the data active = inhibition mostly above about 28%, no sharp cut-off; inactive = mostly below about 43%; also: 0% is about no effect
Cycloheximide cs: counter-screen hit for Shiga toxin inhibitors, cycloheximide; AID 2314; cell reporter, cycloheximide protein synthesis inhibition counterscreen; 300,000 tested, 12% active; max response, %; in the data active = max response mostly above about 13%, no sharp cut-off; inactive = mostly below about 14%; also: read at 38.3 µM for the half of the compounds with a filed dose; 0% is about no effect
AmpC detergent: blocks E. coli AmpC beta-lactamase in detergent assay | Potency, µM (top dose mostly 114 µM), inactives show at the highest dose activity change, negative = inhibition, most hits filed as inhibitors | 370,000 tested, 0.041% active | AmpC hydrolysis of nitrocefin, absorbance 480 nm, 0.01% Triton | P00811 | AID 485294;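 also: potency is read from the fitted curve at half-maximal effect; 0% = no-compound wells and -100% = no-enzyme wells; nearly all actives have a fitted effect of over 25% in size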
Target sequence (P00811 whole entry, looked up): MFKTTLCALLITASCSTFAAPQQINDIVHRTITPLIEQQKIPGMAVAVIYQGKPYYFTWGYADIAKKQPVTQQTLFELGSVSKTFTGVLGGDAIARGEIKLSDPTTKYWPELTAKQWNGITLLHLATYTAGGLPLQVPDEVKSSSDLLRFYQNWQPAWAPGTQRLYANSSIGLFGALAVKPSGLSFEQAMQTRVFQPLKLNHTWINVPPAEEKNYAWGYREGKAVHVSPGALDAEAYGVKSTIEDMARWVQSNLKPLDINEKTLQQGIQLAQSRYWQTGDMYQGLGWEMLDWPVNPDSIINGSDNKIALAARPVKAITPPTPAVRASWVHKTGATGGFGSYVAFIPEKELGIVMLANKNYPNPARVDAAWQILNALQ
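20 mM phosphate pH 7.0 + 0.01% (detergent screen) or 0.0001% Triton X-100; 5.3 nM AmpC reagent; cpd preinc 15 min RT; nitrocefin (800 uM stock) to start; A480 q20 s × 4 min; Activity was normalised to no-enzyme and no-compound control wells.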
AmpC no deterg: blocks E. coli AmpC beta-lactamase in detergent-free assay. AID 485341. Potency, µM (top dose mostly 57.1 µM), for the others: top-dose activity change, negative = inhibition, hits mostly inhibitors. P00811. 330,000 tested, 0.52% active. AmpC nitrocefin hydrolysis, absorbance 480 nm, 0.0001% Triton;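 also: potency is read from the fitted curve at half-maximal effect; plate controls were no compound for no effect and no enzyme for full effect; nearly all actives have a fitted effect of over 20% in size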
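20 mM phosphate pH 7.0 + 0.01% (detergent screen) or 0.0001% Triton X-100; 5.3 nM AmpC reagent; cpd preinc 15 min RT; nitrocefin (800 uM stock) to start; A480 q20 s × 4 min; Activity was normalised to no-enzyme and no-compound control wells.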
AMA1 RON2 block: AMA1-RON2 (P. falciparum) interaction inhibition; AlphaScreen AMA1-biotinylated RON2 peptide binding; Potency, µM (doses to about 58.2 µM), without a hit: top-dose activity change, negative = inhibition, most hits filed as inhibitors; 360,000 tested, 0.2% active; AID 720542;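 also: potency is read from the fitted curve at half-maximal effect; 0% = vehicle wells and -100% = peptide control; nearly all actives have a fitted effect of over 45% in size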
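AMA1 (3D7) with his tag at 25 nM final met compounds first, then biotinylated RON2 peptide at 25 nM; detection used donor plus acceptor beads, 10 µg/mL apiece, read by AlphaScreen after 30 min at room temperature.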
The depositor's hits bear a star; ? = inconclusive; / = not tested or not shown; + = active, no number; [ ] = dose if it differs, or a comment. The full list was thinned out, with hits kept by preference. Unless noted, calls follow the shape of the dose curve; as a rule, active = well fitted curve in the direction sought with a large enough effect; inconclusive = small, poorly fitted or top-dose-only effect, or another doubt; inactive = no such curve, though single readings can be large; an effect the other way counts as inactive or inconclusive.

SMILES	SARS PLP yeast	Shiga inhibitor	Cycloheximide cs	AmpC detergent	AmpC no deterg	AMA1 RON2 block
NC(=O)c1nsc(C(=O)N(CC(=O)NCc2ccc3c(c2)OCO3)C2CCCC2)c1N	-1.1%	-8.2	13.7	-4.9%	-36.5%	20.1%
COc1ccc(C(=O)NNC(=S)NC(=O)c2ccc(F)cc2)cc1Br	/	/	/	/	/	102.7%
Cc1cc(/C=C(\C#N)C(=O)NCC2CCCO2)c(C)n1-c1ccc(Cl)cc1 (stereo not drawn)	-6.1%	64.5*	25.5*	5.0%	111.3%	-28.0%
O=[N+]([O-])c1cccc(CNc2ccc3c(c2)CCC3)c1	-49.9%	+	18.9	-4.8%	-37.2%	?
COc1ccc2c(C)cc(SCC(=O)Nc3nsc(-c4ccc(C)cc4)n3)nc2c1	7.0%	-16.3	-3.0	-19.0%	-12.5%	31.4%
CC(C)Cc1nnc(NC(=O)Cc2cccs2)s1	0.0%	27.2	6.1	0.6%	-26.0%	-10.9%
O=C(Cn1nnc(-c2ccccc2)n1)Nc1cccc(S(=O)(=O)N2CCOCC2)c1	1.3%	/	/	0.0%	17.8µM*	0.8%
C/C(=N\Nc1cccc2cccnc12)c1ccc(N)cc1	-1.8%	119.4*	36.3*	-13.0%	-7.7%[2.29 µM]	58.5%
O=C1CNC(=S)N1Cc1ccc(Cl)cc1	-0.2%	14.3	-1.5	-0.6%	-25.9%	40.7%
CCN(c1ccccc1)S(=O)(=O)c1cc2c3c(c1)C(C)C(=O)N3CCC2 (stereo not drawn)	8.6%	-9.0	1.5	-0.1%	31.0%	-8.5%
CCn1c2ccccc2c2cc(NC(=O)CN(C)CC(=O)Nc3ccc(N4CCOCC4)cc3)ccc21	-1.6%	0.6	-4.5	-5.3%	137.7%	?
COc1ccc(NC(=O)CN(C)C(=O)CCNC(=O)Nc2ccccc2)cc1	-2.7%	/	/	-1.8%	-8.3%	-10.2%
CC(C)c1ccc2c(c1)[C@H]1OCC[C@H]1[C@@H](c1cccs1)N2	-55.8%	58.9*	69.8*	?	-25.7%	-24.5%
CC(=O)Cc1nsc(NC(=O)c2ccc(-c3ccc(F)cc3)o2)n1	0.1%	12.9	15.7*	3.6%	-22.9%	43.4%
O=C(C1COc2ccccc2O1)N1CCCCC1 (stereo not drawn)	2.2%	/	/	-3.0%	-9.4%	17.7%
COc1cc(OC)c(OC)cc1C=NCC1(c2ccccc2)CCCC1	6.4%	-11.6	-2.2	-6.8%	-18.7%	-5.4%
COc1ccccc1N(C)S(=O)(=O)c1ccc(Cl)c(C(=O)N2CCC2)c1	1.5%	/	/	0.0%	17.7%	9.0%
O=C(NN(C(=O)C1CC1)c1nc2ccccc2s1)C1CC1	22.2%	59.7*	45.7*	-2.4%	2.1%	30.4%
O=C(Nc1ccsc1C(=O)O)c1cccc(C(F)(F)F)c1	1.7%	76.9*	61.1*	-9.0%	-19.2%	-8.8%
O=C(N/N=C/c1cccc(Oc2ccccc2)c1)c1ccc(O)cc1O	-2.1%	33.6	29.6	-11.3%	-55.7%	70.1%
O=C(NCCc1nc(-c2ccccc2)no1)c1ccco1	/	/	/	/	/	2.8%
Cc1ccc(-c2nc3ccccc3c(=O)n2CCN2CCOCC2)cc1	0.7%	11.0	0.6	0.3%	2.24µM*	4.7%
CCCCc1ccc(S(=O)(=O)N2CCC3(CC2)OCCO3)cc1	-7.6%	-3.4	-2.8	-1.2%	57.3%	7.0%
O=C(Nc1ccccc1[N+](=O)[O-])C1COc2ccccc2O1 (stereo not drawn)	-4.4%	38.0*	27.3*	-15.8%	-29.1%	?
COCCCNC(=S)NNC(=O)c1ccoc1C	-4.9%	1.8	3.6	9.6%	-7.6%	76.5%
SMILES	SARS PLP yeast	Shiga inhibitor	Cycloheximide cs	AmpC detergent	AmpC no deterg	AMA1 RON2 block
CCOc1ccccc1N(C)S(=O)(=O)c1ccc2c(c1)CC(C)N2C(=O)C1CC1 (stereo not drawn)	26.0%	-1.7	-0.8	-0.6%	43.8%	0.8%
Cc1cc(=O)[nH]c(SCc2nc3ccc([N+](=O)[O-])cc3[nH]2)n1	10.9%	13.9	1.9	-11.1%	-33.6%	54.9%
CC1CCc2c(sc3nnn(Cc4ccc(F)cc4)c(=O)c23)C1 (stereo not drawn)	/	/	/	23.8%	/	/
COCCN(CCOC)S(=O)(=O)c1ccc(C(=O)Nc2sc3c(c2C(N)=O)CCCCC3)cc1	11.2%	63.5*	32.7*	-4.2%	-16.3%	3.9%
CC(=O)Cc1nsc(NC(=O)c2ccccc2)n1	2.6%	69.2	10.9	?	-22.7%	-11.8%
COC(=O)c1ccc(-c2nc3ccccc3o2)cc1	-1.8%	24.2	13.3*	-2.6%	-15.3%	/
C/C(=N\Nc1cccc2cccnc12)c1ccccn1	-2.3%	29.8	31.7	-8.7%	-4.1%	24.9%
Cc1ccccc1NC(=O)CNC(=O)c1ccc(C(F)(F)F)cc1	16.6%	26.6	11.5	?	-18.5%	4.6%
CCCN1CCC(=O)N([C@H](CSc2ccc(Br)cc2)c2ccccc2)CC1	-0.9%	18.7	34.8*	4.1%	14.7%	5.4%
CC(C)c1ccccc1NC(=O)Cn1c(/C=C/c2ccccc2)nc2ccccc21	0.1%	53.2*	36.2*	-7.3%	-44.6%	-1.0%
COc1ccc(CNC(=O)N2CCc3ccccc3C2)cc1Cl	2.0%	-1.1	13.7*	4.7%	-15.7%	-3.9%
CC(C)(CNc1ccc(S(=O)(=O)C(F)(F)F)cc1[N+](=O)[O-])N1CCOCC1	-1.0%	30.6*	35.4*	5.5%	148.5%	8.2%
O=C(Nc1ccc2c(c1)oc1ccccc12)c1cccnc1	-7.2%	57.7	38.5*	-9.9%	-10.9%	3.2%
CC1CC(C)CN(C(=S)SCc2nc(N)nc(Nc3ccccc3)n2)C1 (stereo not drawn)	0.4%	20.6	-0.6	-3.5%	-34.6%	-3.8%
CSc1nnc(-c2ccc(Br)s2)n1C	-3.9%	68.8*	46.5*	4.5%	-24.5%	0.4%
COc1ccc(-c2nc(C#N)c(NCC3CCCO3)o2)cc1 (stereo not drawn)	-4.2%	72.6*	25.4*	-3.9%	?	-6.3%
COc1ccc(OCC(=O)NCc2ccc(Cl)cc2)cc1	3.2%	/	1.3	-15.3%	-11.9%	2.2%
CC1CCCCC1N=C1NC(C)(C)CS1 (stereo not drawn)	1.8%	22.5	-0.5	-6.2%	-24.1%	7.0%
O=C1C(Cl)=C(N2CCCCC2)C(=O)N1c1ccccc1	3.2%	13.0	-1.2	10.1%	-17.0%	62.6%
CCN(CC)c1nc(C)nc2c1cnn2CCc1ccccc1	-1.7%	172.7*	49.2*	?	-6.0%	-2.5%
O=C(Nc1ccc2c(c1)CCC2)c1ccc(F)cc1	-9.1%	0.0	30.2*	5.7%	-11.9%	21.5%
CC(C)=CC(=O)Nc1nnc(C)s1	7.8%	24.6*	16.2*	-0.5%	-23.3%	0.6%
